VP16 counter – inhibits Gal4-VP16 luciferase reporter, ROR gamma counter-screen | AID 2546 | Potency, µM (top dose mostly 53.6 µM), without a hit: at the top dose activity, negative = inhibition, usual class: inhibitors | Drosophila S2 Gal4-VP16 UAS-luciferase, luminescence, 20 h | hit rate 3.5% among 310,000;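 further: Gal4-VP16 expression switched on by copper sulfate through the metallothionein promoter; potency means the concentration at half of the fitted maximal effect; on the % scale 0 is the no-effect control and ±100 the full control effect; nearly all actives have a fitted effect of over 50% in size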
SW480 rerep – DNA re-replication induction in SW480 cells. SW480 DNA re-replication, Hoechst DNA content imaging, 48 h. Potency, µM (titrated, usually from 46.1 µM), inactives show at the top dose re-replication activation, hits mostly activators. hit rate 1.8% among 340,000; further: potency means the concentration at half of the fitted maximal effect; % of control where 0% means no effect; nearly all actives have a fitted effect of over 55% in size
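Hoechst fluorescence of nuclei (405 nm excitation, 500-530 nm emission) measured by plate-scanning imager after 48 hr compound exposure at 37 C; re-replication scored as increased number of nuclei with elevated intensity.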
MCF10A rerep – induces DNA re-replication in MCF 10a normal breast cells; Potency, µM (top dose mostly 46.1 µM), without a hit: top-dose activity, positive = re-replication, actives largely listed as activators; hit rate 2.9% among 350,000; MCF 10A DNA re-replication, Hoechst nuclear intensity, 48 h; further: potency means the concentration at half of the fitted maximal effect; % of control where 0% means no effect; nearly all actives have a fitted effect of over 50% in size
RORg inh – blocks mouse ROR gamma transcriptional activity. P51450. Drosophila S2 Gal4-RORgamma UAS-luciferase reporter, 20 h. hit rate 5.4% among 310,000. Potency, µM (highest dose often 53.6 µM), for inactives: at the top dose activity change, negative = inhibition, usual class: inhibitors; further: potency means the concentration at half of the fitted maximal effect; on the % scale 0 is the no-effect control and ±100 the full control effect; nearly all actives have a fitted effect of over 60% in size
Target sequence (P51450 whole entry, looked up, the tested form may be a part): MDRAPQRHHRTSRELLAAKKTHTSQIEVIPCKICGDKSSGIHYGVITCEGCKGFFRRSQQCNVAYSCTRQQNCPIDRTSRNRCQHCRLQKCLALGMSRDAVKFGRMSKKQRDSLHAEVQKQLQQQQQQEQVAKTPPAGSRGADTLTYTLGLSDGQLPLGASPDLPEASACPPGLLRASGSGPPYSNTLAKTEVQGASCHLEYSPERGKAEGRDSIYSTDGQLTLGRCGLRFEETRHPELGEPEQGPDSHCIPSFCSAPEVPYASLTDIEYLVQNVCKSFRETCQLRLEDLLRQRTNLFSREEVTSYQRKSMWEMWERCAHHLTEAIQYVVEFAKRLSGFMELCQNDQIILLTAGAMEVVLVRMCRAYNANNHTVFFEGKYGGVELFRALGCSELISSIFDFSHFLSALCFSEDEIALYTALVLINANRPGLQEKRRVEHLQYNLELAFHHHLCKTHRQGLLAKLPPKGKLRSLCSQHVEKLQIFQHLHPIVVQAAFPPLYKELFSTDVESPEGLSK
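Stably transfected Drosophila Schneider cells are the test system, with ROR gamma fused to Gal4 and luciferase under UAS control; luminescence is read after 20 hr of 700 uM copper sulfate induction at ambient temperature.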
Chronic BCR inh – blocks chronic active B-cell receptor signaling. ABC-DLBCL IkBa-CBG/CBR reporter, luminescence ratio, 4 h. Potency, µM (highest dose often 46.1 µM), for the others: top-dose activity change, negative = inhibition, actives largely listed as inhibitors. hit rate 0.05% among 340,000. AID 493014; active means well fitted inhibition curve with a large enough effect in the signal ratio, with a control signal flat, not every such curve was filed as active; inconclusive means small, poorly fitted or top-dose-only effect, or effect the other way, or a change in a side signal; the % refers to the signal ratio;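 further: potency means the concentration at half of the fitted maximal effect; plate controls were basal doxycycline-induced cells for no effect and cells given 10 µM MG132 for full effect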
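TMD8 human ABC-DLBCL cells with doxycycline-inducible IκBα–green luciferase fusion and unfused red luciferase, in 0.5% FBS medium; compounds up to 46 uM, 4 h at 37C. Green/red luminescence ratio, filter-overlap corrected, fitted to concentration-response curves.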
Giardia killer – kills Giardia lamblia; hit rate 0.15% among 340,000; Giardia lamblia trophozoite viability; activity change, % at 7.66 µM, hits read low; in the data active means activity change below about -80%; inconclusive means between about -30% and that limit;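 further: parasites exposed to compound for two days anaerobically before the ATP read; on the % scale 0 is the no-effect control and ±100 the full control effect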
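Anaerobic 48 hrs incubation at 37 deg C of 100 trophozoites/well with test compounds; ATPLite 1-Step luminescence, 15-30 min RT, reports cellular ATP as viability.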
Numbers without * were called inactive; ? = inconclusive; . = no result given; [ ] = dose if it differs, or a comment. The list is not random: actives were taken first. Their share in the collection is about 8.3%. Unless noted, the call rests on the fitted dose curve; in most records, active means well fitted curve in the direction sought with a large enough effect; inconclusive means small, poorly fitted or top-dose-only effect, or another doubt; inactive means no such curve, though single readings can be large; an effect the other way counts as inactive or inconclusive.

SMILES | VP16 counter | SW480 rerep | MCF10A rerep | RORg inh | Chronic BCR inh | Giardia killer
Cc1ccc(CCNC(=O)c2cc(-c3ccncc3)nc3ccccc23)cc1 | 1.4% | ? | 12.8% | 14.7% | 3.7% | -7.2
Cc1cccc(NC(=S)NC2CC3CCCC(C2)N3Cc2cccs2)c1C (centres undefined) | ? | -0.1% | 1.1% | 2.51µM* | -11.9% | 1.1
CO[C@H]1COC(=O)C/C=C\[C@H](C)[C@H](OC)COC(=O)[C@@H](C)COC(=O)C/C=C\[C@@H]1C | 1.2%[10 µM] | . | . | -15.7%[10 µM] | . | .
O=C(c1cccc(F)c1)N1CCC2(CCCN(C(c3ccccc3)c3ccccc3)C2)CC1 | -7.3% | . | . | 50.2% | . | .
CCCC(=O)Nc1nc2ccc(S(=O)(=O)N3CCCCC3)cc2s1 | -1.9% | 3.66µM* | ? | 22.8% | ? | 4.7
CC(=O)NNc1nc2ccccc2s1 | 11.4% | -1.7% | 0.2% | -20.1% | 1.6% | 6.6
Clc1ccc(Cn2c(/C=C/c3ccco3)nc3ccccc32)cc1 | ? | 16.3% | 20.6µM* | ? | ? | -4.1
COc1cccc(/C=N/NC(=O)C(=O)N/N=C/c2cccc(OC)c2OC)c1OC | -1.4% | 16.4µM* | 7.1% | -6.5% | 2.9% | 1.8
CC(=O)c1ccc(NC(=O)/C(=C\c2ccccc2)NC(=O)c2ccco2)cc1 | -19.0% | -12.8% | -5.6% | -1.6% | -4.5% | -3.2
O=C(CCCCCCC(=O)Nc1ccccc1)NO | . | 3.66µM* | 15µM* | . | . | ?
O=C1CCCCC1Nc1ccc(Br)cc1 (centres undefined) | . | 0.5% | -1.4% | . | . | -10.6
O=C1C(c2cccc(Br)c2)N(CCc2ccccc2)C(=O)CN1C1CCCCC1 (centres undefined) | . | . | . | . | 2.3% | .
CSc1nnc(-c2sc3cc(C(F)(F)F)cnc3c2-c2ccccc2)n1C | 0.0% | 13.9% | 4.61µM* | -17.3% | ? | -2.7
Cc1cccc(NC(=S)N/N=C/c2ccc([N+](=O)[O-])s2)c1 | 3.16µM* | ? | ? | 1.26µM* | ? | -21.0
CSc1ccc(/C=N/NC(=O)c2ccc(O)cc2)cc1 | 2.24µM* | -1.9% | -8.0% | 0.562µM* | ? | -0.7
COc1cc(OC)cc(C(=O)NC(C(=O)NNC(=O)CN(C)S(=O)(=O)c2ccc(C)cc2)C(C)C)c1 (centres undefined) | . | -2.7% | 10.9% | . | . | ?
Cc1ccc(Nc2nc3c(c(=O)[nH]2)CCCC3)cc1 | ? | 11.5% | 0.7% | 16.1% | 12.3% | 2.3
Nc1ccc(C(=O)N/N=C/c2c[nH]c3ccccc23)cc1 | -6.4% | -25.2% | -1.5% | 7.9% | ? | -27.9
Cc1ccc(Cl)cc1NC(=S)N(Cc1cccs1)C1CCCC1 | ? | 13.9% | -0.1% | 17.8µM* | 0.1% | 1.5
CC(=O)NCc1ccc(C(=O)CCl)s1 | 7.08µM* | ? | ? | 11.2µM* | 10.0% | -11.6
CC1(C)CC(/C=C/c2ccccc2)=Nc2ccccc2N1 | -14.6% | ? | ? | -37.2% | ? | -12.7
O=C(OCC1CCNCC1)c1ccc(F)cc1 | . | -21.7% | 3.8% | . | . | -15.4
S=C1NC2=C(CCCC2=C2SCCS2)C(c2ccccc2)N1 (centres undefined) | ? | ? | -11.0% | 7.08µM* | -13.7% | 35.6
CCNc1ccc(S(=O)(=O)NCCN(C)C)cc1[N+](=O)[O-] | 16.5% | 4.7% | -2.4% | 10.3% | 5.3% | -18.0
Cc1ccc(C(=O)Nc2ccc(N3CCN(S(C)(=O)=O)CC3)cc2)cc1C | 4.2% | 16.4µM* | ? | 17.3% | 6.5% | 10.1
Cc1nc(NC(=O)c2ccccc2)sc1Cc1ccc2c(c1)OCO2 | ? | 25.9µM* | ? | 12.6µM* | ? | -0.6

Compound activity (PubChem)
